Among the data in PubChem BioAssay (Tox21) are Potency and cytotoxicity increase values, retold here.

Results filed as inconclusive are left out. Some compounds were tested as several samples or in several runs, with calls that do not always agree. Active and inactive are the calls of the source. Calls follow the shape of the dose curve; as a rule, active = well fitted curve in the direction sought with a large enough effect in the repeat runs; inconclusive = weak or mixed curves; inactive = no such curve, though single readings can be large; an effect the other way counts as inactive or inconclusive.

Assay [1] can be described thus: A CellTox Green Cytotoxicity Assay to monitor cytotoxicity in HepG2 cells - 0 hour (AID 1224882). Also: nearly all actives have a fitted effect of over 35% in size. In short, it runs like this: (§1)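 HepG2, 600 cells/well premixed w/ CellTox Green; 5 h settle, 37 C/5% CO2; pintool cpd add (DMSO); 37 C, 40 h; fluorescence read at 0, 8, 16, 24, 32, 40 h.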
Assay [2] can be described thus: A CellTox Green Cytotoxicity Assay to monitor cytotoxicity in HepG2 cells - 32 hour (AID 1224883). Also: nearly all actives have a fitted effect of over 50% in size. An outline of the steps: as §1
A short description of assay [3]: A CellTox Green Cytotoxicity Assay to monitor cytotoxicity in HEK293 cells - 8 hour (AID 1224884). Also: nearly all actives have a fitted effect of over 35% in size. Also: potency is read from the fitted curve at half-maximal effect. An outline of the steps:
(§2)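 Read-out: fluorescence of a cell-impermeant cyanine dye staining DNA of dead cells, proportional to cytotoxicity. HEK293, 600 cells/well with reagent, compound (23 nL DMSO) added after 5 h; reads at 0, 8, 16, 24, 32, 40 h.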

Assay [4] can be described thus: qHTS RealTime-Glo MT Cell Viability Assay in HepG2 cells - 16 hour (AID 1224885). Also: nearly all actives have a fitted effect of over 50% in size. An outline of the steps:
(§3)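 Real-time, nonlytic viability: 600 HepG2 cells/well mixed with NanoLuc enzyme plus prosubstrate; 5 h settle, compound (DMSO) added by pintool; luminescence monitored over 40 h at 37 C.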
In general terms: Quantitative high-throughput screening tests each substance at several concentrations.

A short description of assay [5]: qHTS RealTime-Glo MT Cell Viability Assay in HEK293 cells - 24 hour (AID 1224886). Also: top concentration of the series differs between compounds; nearly all actives have a fitted effect of over 50% in size. An outline of the steps:
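Cells + reagent dispensed (600 cells/well, HEK293) → 5 h at 37 C/5% CO2 → 23 nL compound in DMSO pinned → 40 h at 37 C → luminescence read at 0, 8, 16, 24, 32, 40 h.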

A short description of assay [6]: qHTS RealTime-Glo MT Cell Viability Assay in HEK293 cells - 8 hour (AID 1224887). Also: top concentration of the series differs between compounds; nearly all actives have a fitted effect of over 50% in size. An outline of the steps: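 Luminescence readout at each listed time point; HEK293, 600 cells/well, RealTime-Glo MT reagent added with cells; compounds pinned (23 nL in DMSO) after 5 h at 37 C; continuous culture at 37 C.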
A short description of assay [7]: A CellTox Green Cytotoxicity Assay to monitor cytotoxicity in HEK293 cells - 16 hour (AID 1224888). Also: nearly all actives have a fitted effect of over 35% in size. An outline of the steps: as §2
Assay [8] in a line: qHTS RealTime-Glo MT Cell Viability Assay in HepG2 cells - 0 hour (AID 1224889). Also: nearly all actives have a fitted effect of over 50% in size. An outline of the steps:
as §3

Assay [9] can be described thus: A CellTox Green Cytotoxicity Assay to monitor cytotoxicity in HepG2 cells - 8 hour (AID 1224890). Also: nearly all actives have a fitted effect of over 45% in size. An outline of the steps: as §1
Assay [10] is described as follows: qHTS assay to identify small molecule antagonists of the estrogen receptor alpha (ER-alpha) signaling pathway using the BG1 cell line in the presence of 0.1 nM 17-beta-estradiol - cell viability counter screen (AID 1259241). Also: nearly all actives have a fitted effect of over 40% in size. An outline of the steps: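 Cytotoxicity counter-screen: live-cell protease activity measured by fluorescence (30 min reagent step) in the same wells. Cells were VM7Luc4E2 with endogenous ER-alpha and ERE-driven luciferase, treated 22 hr at 37C alongside 0.1 nM 17beta-estradiol final.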
% is scaled to controls: 0 for no effect and ±100 for the full control effect.

Regarding `O=C1O[C@H]([C@H](O)CO)C(O)=C1O`, the Potency entry in assay [1], in assay [2], in assay [3], in [4], in assay [5] and in [6] was “inactive” in each case. Moreover, the Potency result in assay [7], in [8] and in assay [9] was “inactive” each time.

On to `CN1CCCC1=O`, for which the Potency entry in assay [1], in assay [2], in assay [3], in assay [4], in assay [5] and in assay [6] was “inactive” each time. The Potency entry in assay [7], in assay [8] and in [9] was “inactive” in each case.

For the molecule `CCCCCCCCCCCC(=O)N(C)CC(=O)O`, the Potency entry in [1], in assay [3], in [4], in assay [6], in assay [7] and in assay [8] was “inactive” in each case. Also, the Potency entry in assay [9] and in [10] was “inactive” in each case. Further, the cytotoxicity increase in assay [2] is 2.96% [at 6.97 µM] (inactive).

In the case of `CC(C=O)Cc1ccc(C(C)(C)C)cc1` (centres undefined), the Potency entry in assay [1], in assay [2], in assay [3], in [4], in assay [6] and in [7] was “inactive” throughout. The Potency entry in assay [8], in [9] and in [10] was “inactive” each time.

Consider `CCc1cccc(O)c1`, for which the Potency entry in [1], in assay [2], in [3], in [4], in assay [6] and in [7] was “inactive” each time. The Potency result in [8], in [9] and in assay [10] was “inactive” throughout.

As to `Cc1ncc(CO)c(CO)c1O`, the Potency entry in [1], in [2], in assay [3], in assay [4], in [6] and in [7] was “inactive” throughout. Besides, the Potency result in assay [8], in assay [9] and in assay [10] was “inactive” each time.

`NC(N)=S`: the Potency entry in assay [1], in assay [2], in assay [3], in assay [4], in assay [6] and in assay [7] was “inactive” throughout. Also, the Potency result in assay [8] and in assay [9] was “inactive” each time.

Take `CN=C(NC#N)NCCSCc1nc[nH]c1C`: the Potency entry in assay [1], in assay [2], in assay [3], in [4], in assay [6] and in [7] was “inactive” each time. Moreover, the Potency entry in assay [8] and in [9] was “inactive” throughout.

Turning to `Nc1cccc(C(F)(F)F)c1`, the Potency result in [1], in assay [2], in [4], in [6], in assay [7] and in assay [8] was “inactive” throughout. In addition, the Potency entry in assay [9] is “inactive”. Besides, in assay [3], the Potency was 40.1 µM (active) and inactive.

Turning to `CCCOC(=O)NCCCN(C)C`, the Potency result in assay [1], in assay [2], in [3], in assay [4], in assay [6] and in [7] was “inactive” in each case. Also, the Potency entry in [8] and in assay [9] was “inactive” each time.

With `Clc1cccc(Cl)c1NC1=NCCN1`, the Potency result in [1], in [2], in assay [3], in assay [4], in assay [6] and in [7] was “inactive” in each case. Also, the Potency result in assay [8], in assay [9] and in [10] was “inactive” in each case.

Consider `N[C@@H](Cc1cc(I)c(Oc2ccc(O)c(I)c2)c(I)c1)C(=O)O`, for which the Potency entry in [1], in assay [2], in [3], in [4], in assay [6] and in [7] was “inactive” in each case. The Potency result in assay [8], in assay [9] and in [10] was “inactive” throughout.

On to `OCC(CO)(CO)CO`, for which the Potency result in assay [1], in assay [2], in assay [3], in assay [4], in assay [6] and in assay [7] was “inactive” in each case. Moreover, the Potency entry in assay [8], in [9] and in assay [10] was “inactive” in each case.

With `O=C(O)C1=NN(c2ccc(S(=O)(=O)O)cc2)C(=O)C1`, the Potency result in assay [1], in assay [2], in assay [3], in [4], in assay [6] and in assay [7] was “inactive” in each case. Moreover, the Potency result in [8], in assay [9] and in assay [10] was “inactive” throughout.

On to `CCCCCCCCC(=O)O`, for which the Potency result in assay [1], in [2], in [3], in assay [4], in [6] and in assay [7] was “inactive” throughout. The Potency result in [8] and in [9] was “inactive” each time.

For `OCCOCCOCCOCCOCCO`, the Potency result in [1], in assay [2], in assay [3], in assay [4], in [6] and in assay [7] was “inactive” in each case. Moreover, the Potency entry in assay [8] and in assay [9] was “inactive” each time.

As to `Cc1cccc(C)c1[N+](=O)[O-]`, the Potency result in assay [1], in [2], in assay [3], in assay [4], in [6] and in assay [7] was “inactive” throughout. Besides, the Potency result in assay [8], in assay [9] and in [10] was “inactive” throughout.

In the case of `C1CCCNCC1`, the Potency result in [1], in assay [2], in assay [3], in assay [4], in [6] and in assay [7] was “inactive” each time. In addition, the Potency entry in assay [8], in [9] and in assay [10] was “inactive” throughout.

`O=Cc1ccc(CO)o1`: the Potency entry in assay [1], in [2], in assay [3], in assay [4], in [6] and in assay [7] was “inactive” each time. Moreover, the Potency result in assay [8], in assay [9] and in assay [10] was “inactive” throughout.

Take `C=CC(C)(C)C`: the Potency result in [1], in assay [2], in assay [3], in assay [4], in [6] and in assay [7] was “inactive” each time. Besides, the Potency entry in assay [8], in assay [9] and in assay [10] was “inactive” each time.
